# In PubChem BioAssay (NCATS):
# Values joined by “and” are separate entries in the source; they are usually repeats but may differ in a detail not shown here. Identical values can stand only once. Inconclusive results are not listed. Values without a mark were called inactive. Active and inactive are the calls of the source. Calls come from the whole dose curve; as a rule, active = well fitted inhibition curve with a large enough effect; inconclusive = small, poorly fitted or top-dose-only effect; inactive = no such curve, though single readings can be large or run the other way.
# Tested on: Zika virus NS2B-NS3 protease (linked construct)
# Assay: 384 well plate NINDS Rhodamine confirmatory qHTS for Zika virus inhibitors (AID 1347164); note: nearly all actives have a fitted effect of over 65% in size; note: potency is the fitted concentration of half-maximal effect;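 for activity change, negative = inhibition: top concentration of the series differs between compounds; plate controls were no-inhibitor control for no effect and no-enzyme control for full effect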
# Details: rhodamine-110 peptide substrate fluorescence; series mostly up to 1 mM; activity change, negative = inhibition: at the top concentration
# Method in brief: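 Cleavage of Ac-LKRR-Rhodamine 110 (10 microM final) by linked protease (final 5, 30 or 60 nM) was followed as fluorescence at 485/538 nm after 25 min, room temperature, dark. Compounds preincubated ~15 min.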
Compound,"activity change, negative = inhibition",Potency
O=C(Nc1ccc(C(=O)OCc2cc(=O)n3nc(C4CC4)sc3n2)cc1)c1cccc(Cl)c1,-32.2%,–
CCOC(=O)c1ccc(N2C(=O)c3n[nH]c(-c4cccs4)c3C2c2ccc(Cl)cc2Cl)cc1 (stereo unspecified),–,44.7 µM (active)
Cc1ccc(S(=O)(=O)Nc2cc(SCC(=O)O)c(O)c3ccccc23)cc1[N+](=O)[O-],-280% [at 100 µM],–
C=C1c2c(Cl)ccc(O)c2C(O)=C2C(=O)[C@]3(O)C(O)=C(C(N)=O)C(=O)[C@@H](N(C)C)[C@@H]3[C@@H](O)C12 (stereo partly specified),–,20 µM (active)
Nc1c(N=Nc2ccc([N+](=O)[O-])cc2)c(S(=O)(=O)O)cc2cc(S(=O)(=O)O)c(/C=C/c3ccccc3)c(O)c12,–,14.1 µM (active)
O=C(OCc1cc(=O)n2nc(C3CC3)sc2n1)c1ccc(NC(=O)c2ccccc2Cl)cc1,343%,–
CC(C)CN1CC(CNC(=O)c2ccc(Oc3ccccc3)cc2)Oc2ccnc(-c3ccc(OCC(=O)O)cc3)c2C1=O (stereo unspecified),–,28.2 µM (active)
O=C(Nc1cc(C(=O)Nc2ccc(S(=O)(=O)O)cc2S(=O)(=O)O)cc(C(=O)Nc2ccc(S(=O)(=O)O)cc2S(=O)(=O)O)c1)Nc1cc(C(=O)Nc2ccc(S(=O)(=O)O)cc2S(=O)(=O)O)cc(C(=O)Nc2ccc(S(=O)(=O)O)cc2S(=O)(=O)O)c1,–,3.55 µM (active) and 3.16 µM (active)
CN(C)c1cc(CNCC(C)(C)C)c(O)c2c1C[C@H]1C[C@H]3[C@H](N(C)C)C(=O)C(C(N)=O)=C(O)[C@@]3(O)C(=O)C1=C2O,–,158 µM (active)
CCS(=O)(=O)c1cccc(C(=O)Nc2ccc(-c3nc4ccccc4s3)c(O)c2)c1,–,14.1 µM (active)
O=C(Nc1ccc(C(=O)Nc2ccc(C(=O)Nc3ccc(S(=O)(=O)O)c4cc(S(=O)(=O)O)cc(S(=O)(=O)O)c34)cc2)cc1)Nc1ccc(C(=O)Nc2ccc(C(=O)Nc3ccc(S(=O)(=O)O)c4cc(S(=O)(=O)O)cc(S(=O)(=O)O)c34)cc2)cc1,–,2.51 µM (active)
O=C(OC1Cc2c(O)cc(O)cc2OC1c1cc(O)c(O)c(O)c1-c1c(C2Oc3cc(O)cc(O)c3CC2OC(=O)c2cc(O)c(O)c(O)c2)cc(O)c(O)c1O)c1cc(O)c(O)c(O)c1 (stereo unspecified),-9.39%,–
CC(=O)Nc1ccc(S(=O)(=O)O)c2cc(S(=O)(=O)O)c(N=Nc3ccc(N=Nc4ccc(S(=O)(=O)O)cc4)c4ccc(S(=O)(=O)O)cc34)c(O)c12,–,3.98 µM (active)

# Tested on: not listed separately
# Assay: Tertiary RLuc qRT-PCR qHTS assay for Zika virus inhibitors (AID 1347169); note: top concentration of the series differs between compounds; % is set by controls: 0 for no effect and ±100 for the full control effect; nearly all actives have a fitted effect of over 55% in size
# Details: infected Vero cells, reporter luminescence, 48-72 h; series mostly up to 1.74 µM; activity change, negative = inhibition: at the top concentration
# Method in brief: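 Inhibition of ZIKV-RLuc replication in Vero cells, read as Renilla luminescence 1-1.5 hrs after live-cell substrate addition, following 48-72 hrs infection at MOI 1-2 in presence of compound.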
Compound,"activity change, negative = inhibition",Potency
O=C(Nc1ccc(C(=O)OCc2cc(=O)n3nc(C4CC4)sc3n2)cc1)c1ccccc1,52% [at 45.9 µM],–
CCOC(=O)c1ccc(CN(Cc2ccc(F)cc2)S(=O)(=O)c2ccc(F)c(C(=O)Nc3ccccc3C(F)(F)F)c2)cc1,39%,–
CC(C)c1nn2c(=O)cc(COC(=O)c3ccccc3NC(=O)c3cccc(Cl)c3)nc2s1,40.2%,–
COc1ccc(OC)c(Nc2sc(C(=O)c3ccccc3)c(N)c2S(=O)(=O)c2ccccc2)c1,-22.8% [at 5.25 µM],–
CC(C)c1ccc(Nc2sc(C(=O)c3ccccc3)c(N)c2S(=O)(=O)c2ccccc2)cc1,38.7%,–
O=C(O)c1nc2cc(Cl)c(Cl)cc2[nH]c1=O,35.9%,–
CCCCc1nn2c(=O)cc(COC(=O)c3ccc(NC(=O)c4cccs4)cc3)nc2s1,31.3% [at 45.9 µM],–
CCOC(=O)c1c(-c2ccccc2)csc1NC(=O)c1cc(-c2ccc(Cl)cc2)on1,12% [at 14.8 µM],–
O=C(Nc1ccccc1C(=O)OCc1cc(=O)n2c3c(sc2n1)CCCC3)c1ccc(F)cc1,6.31% [at 14.8 µM],–
O=C(Nc1ccccc1C(=O)OCc1cc(=O)n2c3c(sc2n1)CCCC3)c1cccc(Cl)c1,46.6% [at 14.8 µM],–
CCOC(=O)c1ccccc1NC(=O)CSc1ccc(-c2sc(-c3ccccc3)nc2C)nn1,-3.59%,–
O=C(Nc1ccccc1C(=O)OCc1cc(=O)n2c3c(sc2n1)CCCC3)c1ccc(Cl)cc1,14.1% [at 5.25 µM],–
CCOC(=O)c1ccc(NC(=O)c2nc(SCc3ccc(F)cc3)ncc2Cl)cc1,73.2% [at 14.8 µM],–
CCCCOC(=O)c1ccc(NC(=O)c2ccc3c(c2)CCN3S(=O)(=O)c2ccccc2)cc1,22.5% [at 5.25 µM],–
O=C(COC(=O)c1cccc(NC(=O)c2ccc(Br)cc2)c1)c1ccc(Cl)cc1,9.14% [at 5.25 µM],–
CC(Oc1ccccc1)C(=O)Nc1ccc(C(=O)OCc2cc(=O)n3nc(C(C)C)sc3n2)cc1 (stereo unspecified),30.1%,–
O=C(OCc1cc(=O)n2nc(C3CC3)sc2n1)c1ccc(NC(=O)c2ccccc2Cl)cc1,37.2%,–
O=C(Nc1ccccc1C(F)(F)F)c1ccc2oc(=O)c(S(=O)(=O)c3ccc(F)cc3)cc2c1,43.7% [at 5.25 µM],–
O=C(Nc1ccc(C(=O)OCc2cc(=O)n3nc(C4CC4)sc3n2)cc1)c1ccc(F)cc1,31.3% [at 5.25 µM],–
O=C(Nc1cc(C(=O)Nc2ccc(S(=O)(=O)O)cc2S(=O)(=O)O)cc(C(=O)Nc2ccc(S(=O)(=O)O)cc2S(=O)(=O)O)c1)Nc1cc(C(=O)Nc2ccc(S(=O)(=O)O)cc2S(=O)(=O)O)cc(C(=O)Nc2ccc(S(=O)(=O)O)cc2S(=O)(=O)O)c1,140%,–
COc1ccc(S(=O)(=O)c2c(Nc3ccc(C)cc3)sc(C(=O)c3ccc4c(c3)OCO4)c2N)cc1,37.2%,–
O=C(Nc1ccccc1C(=O)OCc1cc(=O)n2nc(C3CC3)sc2n1)c1cccc(Cl)c1,24%,–
O=C(CNC(=O)c1ccccc1F)OCc1cc(=O)n2nc(C3CCCCC3)sc2n1,-7.02%,–
CCS(=O)(=O)c1cccc(C(=O)Nc2ccc(-c3nc4ccccc4s3)c(O)c2)c1,38.8%,–
O=C(Nc1ccc(C(=O)Nc2ccc(C(=O)Nc3ccc(S(=O)(=O)O)c4cc(S(=O)(=O)O)cc(S(=O)(=O)O)c34)cc2)cc1)Nc1ccc(C(=O)Nc2ccc(C(=O)Nc3ccc(S(=O)(=O)O)c4cc(S(=O)(=O)O)cc(S(=O)(=O)O)c34)cc2)cc1,–,inactive
N#C/C(=C\c1ccc(-c2cc(Cl)ccc2Cl)o1)C(=O)Nc1ccccc1C(=O)O,48.2% [at 5.25 µM],–
O=C(Nc1cccc(C(=O)OCc2cc(=O)n3c4c(sc3n2)CCCC4)c1)c1cccc(Cl)c1,22.3%,–
CC(=O)Nc1ccc(S(=O)(=O)O)c2cc(S(=O)(=O)O)c(N=Nc3ccc(N=Nc4ccc(S(=O)(=O)O)cc4)c4ccc(S(=O)(=O)O)cc34)c(O)c12,7.18% [at 14.8 µM],–
